Screening data from PubChem BioAssay.
Mtb FBA inh: Mtb fructose-bisphosphate aldolase inhibition | P9WQA3 | purified M. tuberculosis FBA, fluorescence read-out | inhibition, % at 1 µM | 360,000 compounds, 2.3% hits; in the data active means inhibition above about 27%
RecA intein inh: inhibitors of M. tuberculosis RecA intein splicing | P9WHJ3 | cell-free RecA intein splicing, fluorescence | inhibition, % (concentration not given with the values) | 290,000 compounds, 0.75% hits | AID 2221; in the data active means inhibition above about 30%
GDH-TPI counter: counter-screen for M. tuberculosis FBA inhibitors: GDH-TPI coupled enzymes | GDH-TPI coupled enzyme counterscreen, NADH absorbance | 360,000 compounds, 1.2% hits | inhibition, % at 4.8 µM | AID 588335
3CLpro inhibitor: SARS-CoV 3CLpro protease inhibition | P0C6X7 | recombinant SARS-CoV 3CLpro, quenched FRET peptide cleavage | inhibition, % at 6 µM | 290,000 compounds, 0.14% hits; in the data active means inhibition above about 12%
CCHF vOTU inh: CCHFV vOTU protease inhibition; Pep-AMC fluorescence; inhibition, % at 11.5 µM; 370,000 compounds, 0.55% hits; AID 651958
DUSP3 inh: DUSP3 (human) phosphatase inhibition | inhibition, % at 13.3 µM | P51452 | 290,000 compounds, 0.52% hits | recombinant VHR phosphatase, pNPP absorbance; in the data active means inhibition above about 50%
Large screens that a line does not name were inactive. The list is not random: actives were taken first. Their share in the collection is about 4.7%. Unless noted, no stated cut-off is given here; in the data, active means inhibition above about 30%; inactive means the rest.

COc1cc(C2Nc3ccccc3C(=O)N2c2ccccc2OC)ccc1O (stereo unspecified)	none
Cc1[nH]c2ccccc2c1/C=N/NC(=S)NC(C)C	GDH-TPI counter 38
O=C(Cn1cnc2ccccc21)OCC(=O)N1CCCCC1	none (no result: RecA intein inh, 3CLpro inhibitor, DUSP3 inh)
Cc1ccccc1NC(=O)COC(=O)CCc1ccccc1	none
Cc1cc(-c2ccccc2)[nH]c(=O)c1S(=O)(=O)c1ccccc1	Mtb FBA inh 107.2
CCOC(=O)c1cc(C)[nH]c(=O)c1C#N	Mtb FBA inh 161.2
COc1ccc(OCC2CN(Cc3ccccc3)S(=O)(=O)CCO2)cc1 (stereo unspecified)	none (no result: Mtb FBA inh, RecA intein inh, GDH-TPI counter, 3CLpro inhibitor, DUSP3 inh)
Cc1ccc2nc(NC(=O)c3ccccn3)sc2c1	DUSP3 inh 52
NCCCC(C(=O)O)N(C(=O)OCc1ccccc1)C(=O)OCc1ccccc1 (stereo unspecified)	none (no result: Mtb FBA inh, RecA intein inh, GDH-TPI counter, 3CLpro inhibitor, DUSP3 inh)
COC(=O)c1sc(-c2ccc(C(C)(C)C)cc2)cc1NC(=O)c1ccccc1C(=O)O	none
C=C(C)Cn1c2ccc(NC(=O)NCCc3ccccc3)cc2c(=O)n1C	Mtb FBA inh 170.0 (no result: RecA intein inh, 3CLpro inhibitor, DUSP3 inh)
CCOC(=O)C1=C(C)OC(N)=C(C#N)C1c1ccc(O)c(OC)c1 (stereo unspecified)	none
COc1cc(N(C)C)ccc1[C@]1(O)C(=O)N(C)c2ccc(Br)cc21	none (no result: Mtb FBA inh, RecA intein inh, GDH-TPI counter, 3CLpro inhibitor, DUSP3 inh)
COc1ccc(/C=N/N=C2/NC(=O)C(CC(=O)O)S2)cc1OS(=O)(=O)c1ccccc1 (stereo unspecified)	none
COc1ccc(/C=N\NC(=O)/C(=C\Nc2nccc(C)n2)NC(=O)c2ccccc2)cc1	GDH-TPI counter 63.0
CCc1c(C)c(C#N)c2nc3ccccc3n2c1NCCCN(C)C	none (no result: RecA intein inh, 3CLpro inhibitor, DUSP3 inh)
COc1ccc(CC(=O)Nc2ccc(-c3csc(C)n3)cc2)cc1	none
COc1ccc(NC(=O)C(=O)c2cn(CC(=O)N3CCOCC3)c3ccccc23)cc1OC	GDH-TPI counter 32.8
Fc1ccc2nc(-c3ccc(CN4CCC(c5nc6ccccc6[nH]5)CC4)cc3)c(-c3ccccc3)nc2c1	none (no result: Mtb FBA inh, RecA intein inh, GDH-TPI counter, 3CLpro inhibitor, DUSP3 inh)
CC(C)(C)c1[nH]nc2c1C(c1ccsc1)C(C#N)=C(N)O2 (stereo unspecified)	none
Cn1c(O)c(C=Nc2ccccc2)c(=O)n(C)c1=O	GDH-TPI counter 46
CC(C)Cc1nc(N2CCN(C(=O)c3ccccc3)CC2)c(C#N)c2c1CCC2	none
COC(=O)c1cc2c(c3c4cc(OC)ccc4n(S(C)(=O)=O)c13)C(=O)N(C)C2	none (no result: Mtb FBA inh, RecA intein inh, GDH-TPI counter, 3CLpro inhibitor, DUSP3 inh)
COc1cc(/C=N/Nc2ccc(Cl)c(C(=O)O)c2)ccc1OC(=O)c1ccco1	none
CCCCCCNC(=O)CCCCCNS(=O)(=O)c1ccc(OC)cc1	none
Cc1ccc(-n2ncc(Br)c(Br)c2=O)cc1	RecA intein inh 67 (no result: CCHF vOTU inh)
COC(=O)c1ccc(S(=O)(=O)c2ccc(Cl)cc2)c(N)c1	Mtb FBA inh 114.7
O=S(=O)(Nc1ccc(-c2nc3cccnc3s2)cc1)c1ccc(Cl)s1	Mtb FBA inh active, GDH-TPI counter 37
C/C(=N/OC(=O)c1ccccc1Br)c1ccc(C)cc1	DUSP3 inh 52
O=C(Nc1nc2cc3c(cc2s1)OCCO3)c1ccco1	GDH-TPI counter 35
O=C(Oc1cc2oc(=O)cc(-c3ccccc3)c2cc1Cl)C1CCCCC1	Mtb FBA inh 32
CN(c1ccccc1)c1ccc(/C=N/NC(=O)CC#N)cc1	GDH-TPI counter 31
Cc1cc(-c2ccccc2)[nH]c(=O)c1S(=O)(=O)c1ccc(Cl)cc1	none
O=C(COC(=O)c1ccco1)c1ccc2ccccc2c1	none
CCc1nnc(NS(=O)(=O)c2ccc(NC(=O)/C=C/C(=O)O)cc2)s1	none
CCCCc1cc(=O)oc2cc(C)cc(OCC(=O)N3CCC(C(N)=O)CC3)c12	none
CCOCCCNC(=S)N(CCO)Cc1cc2cc3c(cc2[nH]c1=O)OCCO3	DUSP3 inh 50
Cc1cc(O)cc(O)c1/C=N/NC(=O)c1ccc2c(c1)OCCO2	GDH-TPI counter 44.2 (no result: RecA intein inh, 3CLpro inhibitor, DUSP3 inh)
Cc1cc(OCC(=O)N[C@@H](Cc2ccccc2)C(=O)O)c2c3c(c(=O)oc2c1)CCC3	Mtb FBA inh 137
